# Reference: the supplement of paper PMC9588786
# Where a name gives a salt, the structure may show the parent alone. ± gives the standard deviation of the averaged measurements.
# System: HT-1080
# Assay: relative cell viability with RSL3 co-treatment (fraction of control); higher = stronger protection from RSL3-induced ferroptosis (higher viability)
# Details: 10 µM
# 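Note: viability read as CCK-8 absorbance at 450 nm in cells co-exposed to the GPX4 inhibitor RSL3, relative to a 0.01% DMSO vehicle control.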
row,Compound,relative cell viability
1,CNC(=O)CN1CCC(Oc2cc3c(Nc4cccc(Cl)c4F)ncnc3cc2OC)CC1 [Sapitinib (AZD8931)],0.56 ± 0.095
2,N#CC(=C(/N)Sc1ccccc1N)/C(C#N)=C(\N)Sc1ccccc1N,0.84 ± 0.017
3,Cn1cc(C2=C(c3ccc(Cl)cc3Cl)C(=O)NC2=O)c2ccccc21,0.8333 ± 0.0058
4,COc1cc2nccc(Oc3ccc(NC(=O)NC4CC4)c(Cl)c3)c2cc1C(N)=O [Lenvatinib (E7080)],0.56 ± 0.12
5,COc1ccc(C(=O)Nc2sc3c(c2C(N)=O)CCCC3)cc1OC,0.66 ± 0.087
6,O=C1Nc2ccccc2/C1=C1/Nc2ccccc2C1=O [Indirubin],0.75 ± 0.066
7,CN(C)CCCn1cc(C2=C(c3c[nH]c4ccccc34)C(=O)NC2=O)c2ccccc21,0.837 ± 0.045
8,Cc1ccc(NC(=O)c2ccc(CN3CCN(C)CC3)cc2)cc1Nc1nccc(-c2cccnc2)n1 [Imatinib Mesylate (STI571)],0.733 ± 0.17
9,C=CC(=O)Nc1cccc(Oc2nc(Nc3ccc(N4CCN(C)CC4)cc3OC)ncc2Cl)c1,0.927 ± 0.04
10,CNC(=O)c1ccccc1Nc1nc(Nc2ccc(N3CCOCC3)cc2OC)ncc1Cl,0.247 ± 0.07
11,Cc1c(NC(=O)c2ccc(C(C)(C)C)cc2)cccc1-c1cn(C)c(=O)c(Nc2ccc(C(=O)N3CCOCC3)cc2)n1,0.647 ± 0.1
12,COc1cc2ncnc(Nc3cccc(Cl)c3)c2cc1OC [AG-1478 (Tyrphostin AG-1478)],0.68 ± 0.2
13,Cn1cnc2c(F)c(Nc3ccc(Br)cc3Cl)c(C(=O)NOCCO)cc21 [Selumetinib (AZD6244)],0.807 ± 0.015
14,CN1CCN(c2ccc(-c3ccncc3-c3cc(F)c(O)c(F)c3)cc2)CC1,0.48 ± 0.25
15,CCn1c(N)c(C(=O)NC)c(=O)c2ccc(C#CC(C)(O)COC)nc21 (stereo unspecified),0.89 ± 0.16
16,CNCc1ccc(-c2cc(-c3nc(-c4ccc(S(=O)(=O)C(C)C)cc4)cnc3N)on2)cc1,0.47 ± 0.026
17,CC(C)(C)c1ccc(S(=O)(=O)/C=C/C#N)cc1,0.707 ± 0.015
18,O=c1ccc2ccc(O)c(O)c2o1 [Daphnetin],0.85 ± 0.017

row,Compound,relative cell viability
1,CCN1CCN(Cc2ccc(C(=O)Nc3ccc(C)c(Oc4ccc5c(c4)CC(=O)N5)c3)cc2C(F)(F)F)CC1,0.46 ± 0.046
2,CCN1CCN(Cc2ccc(-c3cc4c(N[C@H](C)c5ccccc5)ncnc4[nH]3)cc2)CC1,0.49 ± 0.02
3,Cc1nc(NC(=O)N2CCC[C@H]2C(N)=O)sc1-c1ccnc(C(C)(C)C(F)(F)F)c1 [Alpelisib (BYL719)],0.827 ± 0.015
4,COc1cc(Nc2ncc3c(n2)-c2ccc(Cl)cc2C(c2c(F)cccc2OC)=NC3)ccc1C(=O)O [Alisertib (MLN8237)],0.39 ± 0.18
5,COc1cc2ncnc(Nc3ccc(O)c(Br)c3)c2cc1OC,0.8167 ± 0.0058
6,O=S(=O)(NCCNC/C=C/c1ccc(Br)cc1)c1cccc2cnccc12,0.577 ± 0.045
7,CCN(CC)CCNC(=O)c1c(C)[nH]c(/C=C2\C(=O)Nc3ccc(F)cc32)c1C [Sunitinib Malate],0.543 ± 0.099
8,CO[C@H]1C[C@@H]2CC[C@@H](C)[C@@](O)(O2)C(=O)C(=O)N2CCCC[C@H]2C(=O)O[C@H]([C@H](C)C[C@@H]2CC[C@H](n3cnnn3)[C@H](OC)C2)CC(=O)[C@H](C)/C=C(\C)[C@@H](O)[C@@H](OC)C(=O)[C@H](C)C[C@H](C)/C=C/C=C/C=C/1C [Zotarolimus(ABT-578)],0.607 ± 0.16
9,C[C@H](Nc1ncnc2[nH]cnc12)c1cc2ccc(F)cc2nc1-c1ccccn1,0.59 ± 0.18
10,Cc1cnc(NC(=O)Nc2cc(Br)c(C)cc2OC[C@@H]2CNCCO2)cn1,0.447 ± 0.17
11,CCc1cnn2c(NCc3ccc[n+]([O-])c3)cc(N3CCCC[C@H]3CCO)nc12,0.61 ± 0.1
12,CN(C)Cc1cccc(N=C(c2ccccc2)c2c(O)[nH]c3cc(C(=O)N(C)C)ccc23)c1,0.79 ± 0.044
13,C1=N/C2=N/c3ccc(OCCN4CCCC4)c(c3)COC/C=C/COCc3cccc(c3)C(=C1)N2 [Pacritinib (SB1518)],0.467 ± 0.096
14,c1cncc(CN2CCC(n3ncc4c(N5CCOCC5)nc(-c5ccc6[nH]ccc6c5)nc43)CC2)c1,0.347 ± 0.13
15,C[C@@H](N)[C@H]1CC[C@H](C(=O)Nc2ccncc2)CC1,0.843 ± 0.032
16,Cc1ccc(F)c(NC(=O)Nc2ccc(-c3cccc4[nH]nc(N)c34)cc2)c1 [Linifanib (ABT-869)],0.36 ± 0.046
17,CC1(COc2ccc3c(c2)ncn3-c2ccc3cccc(N4CCC(N)CC4)c3n2)COC1,0.683 ± 0.27
18,CC(C)N(CCC(=O)c1ccc2ccccc2c1)Cc1ccccc1,0.863 ± 0.12
